# Numbering of substitutions follows the chain as printed. Over roughly 24,000 sequences, “enrichment r” has its median near 0.99; the highest 2% begin near 3.7. What follows is part of a selection rich in the highest values, with near analogues and random picks from the rest.
# T1: UNK ZnF1-3 (human, UniProt Q9C0B0 31-174)
# T1 sequence: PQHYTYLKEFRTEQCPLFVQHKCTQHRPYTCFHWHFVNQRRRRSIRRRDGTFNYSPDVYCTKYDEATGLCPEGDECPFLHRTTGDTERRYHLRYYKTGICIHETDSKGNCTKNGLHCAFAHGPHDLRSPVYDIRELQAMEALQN
# B1: chr1:235506153:235506154:+_ENSG00000152904_ENST00000391855|hu_hu|FALSE|FALSE (ssRNA)
# RNA: GGGAGUUCUACAGUCCGACGAUCCUACUCACCUAUUUACUGUUUCUGGAGAAUAACAAAUUUUUUAAAAGGUGGUAAGGCUAAAAGACAAAAAAAAGAUUAACUAAAAUAAGCUAUGAGGUCCAAUCAAGAAUGGCUUAACAUCAACAGAGGAUUGAGCAUCA
# B2: chr10:62229464:62229465:-_ENSMUSG00000020074_ENSMUST00000020268|mus_mus|FALSE|FALSE (ssRNA)
# RNA: GGGAGUUCUACAGUCCGACGAUCCAGUUGAAAUGGUCUUGACAAAGGGAAAGCAUCCACCCAUGUAAACUGAGCAUCAAAAAAGUCACUAGGAAUAUAUAAGUUCUGAUAACGGCGCCUUAGUUCCAUCAUGUCACAACUGGGCAACAGAGGAUUGAGCAUCA
# B3: chr17:65336665:65336666:-_ENSG00000197170_ENST00000356126|hu_mus|FALSE|FALSE (ssRNA)
# RNA: GGGAGUUCUACAGUCCGACGAUCACACAUGUCCUGUUUUUAUUACUAUCACGUGGCUGUCAGGUGAAUAAAAACAAAUAGUAUGAACACACUCAAGGAAAGCUGAGACACAAACCUUUCUGUCUUCAGACUGAAAAAAUGUUUCAACAGAGGAUUGAGCAUCA
# B4: chr12:55960871:55960872:-_ENSMUSG00000062929_ENSMUST00000078124|mus_hu|FALSE|FALSE (ssRNA)
# RNA: GGGAGUUCUACAGUCCGACGAUCUACUAAUGUUUAAGACUGCUAUUAUCAAUUCCUAUUCCAAUUCAAUUUGCAAAAUAUAUUCAGAAAUAGUAGGUGAAAUGACUGUUCCGAAACAUCAGAAGUAUCAUUAAACUUUUAAAGCAACAGAGGAUUGAGCAUCA
# B5: chr10:62229464:62229465:-_ENSMUSG00000020074_ENSMUST00000020268|mus_hu|FALSE|FALSE (ssRNA)
# RNA: B2 RNA with U27C, C69U, A93U, U99C, G102A, C105U
# B6: chr10:123500321:123500322:-_ENSG00000107669_ENST00000369043|hu_mus|FALSE|FALSE (ssRNA)
# RNA: GGGAGUUCUACAGUCCGACGAUCGAUAUGCUAAGAAACCACACAAAACUGGCAUUUGCAAAUGGAUAAAAAUAGGAUAGAUUGCUUGAAAGAAAACAUAAACAAUAAUUUUAUCUAAAUAAUUUUAAUUGAGUGACUAUAUUCCAACAGAGGAUUGAGCAUCA
# B7: chr10:33190432:33190433:-_ENSG00000150093_ENST00000302278|hu_mus|hu_hu_hu_mus_True|68_78 (ssRNA)
# RNA: GGGAGUUCUACAGUCCGACGAUCUACAUUUUCCAAACCUGCAUGUGAAUAAAACCCUGGCAAUAUUGCCCUAAAGCUACCCUACUGUGACUAAGAUGCUGCUGCUGUGAGCUUGGUGUUGCAAAAUCCGCCUGAGUAGGAUUCCAACAGAGGAUUGAGCAUCA
# B8: chr14:105707756:105707757:+_ENSMUSG00000053253_ENSMUST00000138283|mus_hu|motif|central (ssRNA)
# RNA: GGGAGUUCUACAGUCCGACGAUCAUUUAUUUUUCUUAUAAAGGACAUUUGGUAUUCCCACAUUUUCUUAAAAUUUGUCCGGAAACAAAUUCUAUCUUUAACACUCACGUUUCUAAAUAUAUAUAUGUGUGUGUGUAUAUAUAUCAACAGAGGAUUGAGCAUCA
# B9: chr1:120316058:120316059:+_ENSMUSG00000064302_ENSMUST00000049404|mus_mus|FALSE|FALSE (ssRNA)
# RNA: GGGAGUUCUACAGUCCGACGAUCCACCAUGUGUGUCUGAAGAGCAGCUGGUAGGAUAUUAAAAGUCCAAUUUAAAUAACUAGUAGGCAAUAAAGGAGAGAGUGGCGGAGUGAUGAUCUACAACUGGGUCUGAAAUACUUCAUACAACAGAGGAUUGAGCAUCA
# B10: chr2:121263671:121263672:+_ENSMUSG00000027248_ENSMUST00000028683|mus_mus|FALSE|FALSE (ssRNA)
# RNA: GGGAGUUCUACAGUCCGACGAUCAAAACGACAGUAUAAAGGGGGCACAUUUAUUGUCACUGUUCCAAAUGUACAAAAAAAAUUAGAAAAUAACCCCCCAACUCAAUUCCCCCCACCCCCACAACAUUCUUCCCAACACAAAUACAACAGAGGAUUGAGCAUCA
# B11: chr1:58468927:58468928:-_ENSMUSG00000026034_ENSMUST00000148330|mus_mus|mus_mus_mus_hu_False|98_108 (ssRNA)
# RNA: GGGAGUUCUACAGUCCGACGAUCAAUCUAUAAUUACUGAAAGAUGUACCUUAGCUAUGUACUUAAUGAACCAAAUUACCCAAACAAAAUAAACAUGGCAAUAUAAAAAUGUUAAGAAUUUACAAAGCUGUACAAAAUAACUUACAACAGAGGAUUGAGCAUCA
# B12: chrX:71549762:71549763:+_ENSMUSG00000019087_ENSMUST00000019231|mus_mus|mus_mus_mus_hu_False|78_78 (ssRNA)
# RNA: GGGAGUUCUACAGUCCGACGAUCAAACCCGUGUACUUCUUAUUGUUAGCACAACAUUCCCCCCCAACGAUAACGACAGCCAAGCAGGACAGACAGUUAAGUAGUACUUCCACACUCCCAAACUCAGGGAGCCCUAUAACCUUACAACAGAGGAUUGAGCAUCA
# Target: T1, UNK ZnF1-3
# Test: nsRBNS (natural sequence RNA bind-n-seq); RBNS binding buffer (assumed for nsRBNS): 25 mM Tris pH 7.5, 150 mM KCl, 3 mM MgCl2, 0.01% Triton X-100, 500 ug/ml BSA, 20 U/ml SUPERase-In, 4 C; UNK is unkempt and MSI1 is Musashi-1; names of the RNAs are library labels; protein concentration not given here; high values mean tight binding
row,Binder,binding signal
1,B1,5.06 enrichment R
2,B2,3.38 enrichment R
3,B3,1.19 enrichment R
4,B4,0.797 enrichment R
5,B5,6.32 enrichment R
6,B6,5.07 enrichment R
7,B7,1.15 enrichment R
8,B8,0.913 enrichment R
9,B9,2.28 enrichment R
10,B10,5.9 enrichment R
11,B11,1.97 enrichment R
12,B12,1.31 enrichment R

# — PMC12136788
